Screens (PubChem BioAssay)
A selection: hits, their analogues and other compounds. The true share with any hit is near 7.1%.
Marburg entry = blocks Marburg virus binding or cell entry; Marburg virus pseudotype entry/binding inhibition, cell-based; Potency, µM (titrated, usually from 49.2 µM), usual class: inhibitors; 18,000 tested, 6.5% active; AID 720532
Lassa entry = Lassa virus entry inhibition; Lassa virus pseudotyped entry inhibition, cell-based qHTS; Potency, µM (titrated, usually from 49.2 µM), actives largely listed as inhibitors; 18,000 tested, 4.1% active; AID 720533
A number is an active result; – = inactive; ? = inconclusive; · = not tested or not shown; ! = not confirmed by another sample; [ ] = remark or other dose. The call rests on the fitted dose curve; tested in HEK293 cells.

SMILES | Marburg entry | Lassa entry
C=CC[C@]1(C(=O)OC)C=C[C@H](C)[C@@H](c2ccccc2)N1C(=O)C(F)(F)F | –[8.59 µM] | –[8.59 µM]
O=[S+]1([O-])C[C@@H](N2CC[C@@H](O)C2)[C@@H](COCc2ccccc2)N1 | – | –
CCOC(=O)CCN1C(=O)[C@@H]2[C@H]3[C@H](O)[C@H](O)CC(=NNC(=O)OCc4ccc(OC)cc4)[C@H]3CC[C@H]2C1=O | –[8.59 µM] | ·
COc1ccc(CC2c3cc(OC)c(OC)cc3CCN2C)cc1OC (configuration not stated) | – | –
O=c1cc(-c2ccc(O)cc2)oc2ccc(O)cc12 | – | 11µM
C=CCCCC=C(C)[C@H](OCc1ccc(OC)cc1)[C@H](CCC=C(C)C(N)=O)OC | –[8.59 µM] | –[8.59 µM]
CN1CCc2cc3c(cc2[C@@H]1O)OCO3 | – | –
COC(=O)C(C(=O)OC)[C@H]1c2ccccc2[C@@H]2C(=C[C@@H](C)[C@H]3C(=O)N(c4ccccc4)C(=O)[C@H]32)N1C(=O)OC | –[8.59 µM] | –[8.59 µM]
COc1cc(Br)c(C[N+]2(CCOCCC3CCC4CC3C4(C)C)CCOCC2)cc1OC (configuration not stated) | ? | 4.5µM
O=C(NC1CCN(Cc2ccccc2)CC1)c1ccc(I)cc1 | – | –
CCN1C(=NCc2cccc(Cl)c2)N[C@@H](CCc2ccccc2)[C@H](C(=O)OC)[C@H]1C | –[8.59 µM] | –[8.59 µM]
c1ccc(Oc2ccc(Nc3ncc(-c4ccccc4)o3)cc2)cc1 | – | ·
Clc1ccccc1-c1nc(N2CCNCC2)c2ccccc2n1 | ? | –
CC12CC3CC(C)(C1)CC(N)(C3)C2 | – | 35µM!
O=[N+]([O-])c1ccc(O)c2ncccc12 | 16µM | 11µM
NCCNS(=O)(=O)c1cccc2c(Cl)cccc12 | 10µM | ?
CC(=O)OC[C@H]1O[C@@H](n2ncc(=O)[nH]c2=O)[C@H](OC(C)=O)[C@@H]1OC(C)=O | 2µM | 1.6µM
N#Cc1cccc(Nc2ncc(-c3ccccc3)o2)c1 | – | –
COC(=O)N[C@H](CC(C)=O)c1ccc2c(c1)OCO2 | –[8.59 µM] | –[8.59 µM]
CCOC(=O)OC[C@H]1O[C@H](c2ccc(C(C)=O)cc2)C=C[C@H]1Oc1ccc(-c2ccccc2)cc1 | –[8.59 µM] | ·
CC(=CCO)CCO | –[8.59 µM] | –[8.59 µM]
COC(=O)N[C@H](C(C(=O)OC)=C(C)NCc1ccccc1)c1ccco1 | –[8.59 µM] | –[8.59 µM]
CCCCCC(=O)N1C[C@H](O)[C@@H](n2cc(C3CC3)nn2)C[C@H]1c1ccc(C)cc1 | – | ·
NC(=O)c1cc(-c2ccc(F)cc2)cc(-c2ccncc2)c1N | ? | –
CSc1ncnc2c1ncn2C1OC(CO)C(O)C1O (configuration not stated) | 0.5µM | 0.35µM
SMILES | Marburg entry | Lassa entry
CCN(CC)CCCC(C)Nc1c2ccc(Cl)cc2nc2ccc(OC)cc12 (configuration not stated) | 1.1µM | ?
COc1ccc(COC(=O)NN=C2C[C@@H](O)[C@@H](O)[C@@H]3[C@H]4C(=O)N(c5cccc(Oc6ccccc6)c5)C(=O)[C@@H]4CC[C@H]23)cc1 | –[8.59 µM] | ·
O=C(NC1CC1)c1ccc(NC(=O)C2CCC2)cc1 | – | –
CO/N=C(\C(=O)N[C@@H]1C(=O)N2C(C(=O)[O-])=C(C[n+]3ccc(N)n3CCO)CS[C@H]12)c1csc(N)n1 | – | –
C[C@]12CC[C@@H]3c4ccc(O)cc4CC[C@H]3[C@@H]1CC[C@@H]2O | – | 14µM!
CC[C@@H](O)C(C[C@@H](C)N(C)C)(c1ccccc1)c1ccccc1 | 13µM | ?
O=C(Nc1ccc(C(=O)Nc2ccc(C(=O)Nc3ccc(S(=O)(=O)O)c4cc(S(=O)(=O)O)cc(S(=O)(=O)O)c34)cc2)cc1)Nc1ccc(C(=O)Nc2ccc(C(=O)Nc3ccc(S(=O)(=O)O)c4cc(S(=O)(=O)O)cc(S(=O)(=O)O)c34)cc2)cc1 | 4µM | –
CCCCC(F)(F)[C@@]1(O)CC[C@H]2[C@@H](CC(=O)[C@@H]2CCCCCCC(=O)O)O1 | – | –
C1CCC(C(CC2CCCCN2)C2CCCCC2)CC1 (configuration not stated) | 3.98µM | ?
